Assay [1] in a line: ATG_XTT_Cytotoxicity_XSP2: Cytotoxicity Assessment in the Attagene TRANS-FACTORIAL Multi-Species (XSP2) HepG2 Assay (AID 2283837). The procedure, abridged: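 XTT-based cell number read-out in human HepG2 liver cells carrying transfected reporter units, measured 24 h after chemical dosing. Activity is signal loss versus DMSO baseline.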
In assay [2] the target is human Thyroid hormone Receptor alpha (TRa), THRA (gene 7067) (UniProt P10827). Kind of assay: ATG_hTRa_XSP2: Attagene TRANS-FACTORIAL Multi-Species (XSP2) HepG2 Assay for human Thyroid hormone Receptor alpha (TRa) (AID 2283838). Summed up:
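Gain-of-signal in reporter mRNA, relative to DMSO, after 24 h dosing of transfected HepG2; quantitation by RT-PCR fragment analysis on capillary electrophoresis.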

The target of assay [3] is frog Thyroid hormone Receptor alpha (TRa), thra-a (gene 397942) (UniProt P15204). Kind of assay: ATG_frTRa_XSP2: Attagene TRANS-FACTORIAL Multi-Species (XSP2) HepG2 Assay for frog Thyroid hormone Receptor alpha (TRa) (AID 2283839).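 On AC50: AC50 reflects induction of frog TRa-driven reporter mRNA above DMSO baseline.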 The procedure, abridged:
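HepG2 transiently transfected with multiplexed GAL4-UAS reporters driven by frog TRa-Gal4 chimeras; 24 h chemical exposure. Reporter mRNA quantified by RT-PCR, FAM labelling, HpaI digestion and capillary electrophoresis; gain of signal versus DMSO.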

Assay [4] deals with human Thyroid hormone Receptor beta (TRb), THRB (gene 7068) (UniProt P10828). Kind of assay: ATG_hTRb_XSP2: Attagene TRANS-FACTORIAL Multi-Species (XSP2) HepG2 Assay for human Thyroid hormone Receptor beta (TRb) (AID 2283840).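 Further: actives raise reporter mRNA so potency reflects agonist-like gain of signal.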 The procedure, abridged:
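HepG2 transiently transfected with a multi-species panel including a human TRb–Gal4 chimera driving Gal4-UAS reporters; medium contained 3 nM 6-alpha-fluorotestosterone and 1.5 nM norgestrel. 24 h dosing; RT-PCR/capillary electrophoresis readout; positive-direction fit vs DMSO.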

Assay [5] relates to Sodium/Iodide Symporter (NIS), SLC5A5 (gene 6528). Kind of assay: CPHEA_Stoker_NIS_Inhibition_RAIU: CPHEA's Radioactive Iodide Uptake (RAIU) Assay for Sodium/Iodide Symporter (NIS) Inhibition, Stoker and Laws Labs (AID 2283841). Summed up:
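Iodide uptake through human NIS is measured in an engineered HEK293T line. Cells take up 125I (329pM final) for 2 hours at room temperature alongside chemicals at 0.001–100uM. Retained radioactivity is counted, and the signal is expressed against DMSO controls.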

Assay [6] can be described thus: CPHEA_Stoker_NIS_Cytotoxicity: Cytotoxicity Assessment for CPHEA's Radioactive Iodide Uptake (RAIU) Assay for Sodium/Iodide Symporter (NIS) Inhibition, Stoker and Laws Labs (AID 2283897).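 On AC50: active means loss of ATP signal versus DMSO meaning cytotoxicity.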 Summed up: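 ATP luminescence (Cell Titer Glo) measured viability, with loss of signal normalized to DMSO controls. Cells: hNIS-HEK293T-EPA, seeded 40 hours prior. Dosing: 0.001–100uM, 2 hours, room temperature, uptake buffer pH 7.4.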

Assay [7] is described as follows: CEETOX_H295R_11DCORT_noMTC: CeeTox H295R High-throughput Steroidogenesis Assay for 11-Deoxycortisol (11DCORT), maximum tolerated concentration (MTC) filtered results only (AID 2283911; active means hit-call score of the fitted dose curve at least 0.9, where 1 is the maximum; inactive means score below 0.9). The note with it: actives raise or lower the signal. The procedure, abridged: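 H295R cells were prestimulated 48 h with 10 uM forskolin, then exposed 48 h to chemical (0.1% DMSO final). 11-Deoxycortisol in the medium was measured by MTBE extraction and HPLC-MS/MS, with bidirectional fitting versus DMSO and no MTC filtering of concentrations.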

The nature of assay [8]: CEETOX_H295R_OHPREG_noMTC: CeeTox H295R High-throughput Steroidogenesis Assay for OH-Pregnenolone (OHPREG), maximum tolerated concentration (MTC) filtered results only (AID 2283912; active means hit-call score of the fitted dose curve at least 0.9, where 1 is the maximum; inactive means score below 0.9). The note with it: actives raise or lower the signal. Summed up:
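Readout is HPLC-MS/MS quantification of 17alpha-hydroxypregnenolone released by forskolin-stimulated H295R cells over 48 h of chemical exposure, DMSO as baseline.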

A short description of assay [9]: CEETOX_H295R_OHPROG_noMTC: CeeTox H295R High-throughput Steroidogenesis Assay for OH-Progesterone (OHPROG), maximum tolerated concentration (MTC) filtered results only (AID 2283914; active means hit-call score of the fitted dose curve at least 0.9, where 1 is the maximum; inactive means score below 0.9). The note with it: actives raise or lower the signal. The procedure, abridged:
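Analysis uses all tested concentrations, without maximum-tolerated-concentration screening by MTT. H295R cells, forskolin-primed (10 uM, 48 h), receive chemical for 48 h; hormone in medium measured by HPLC-MS/MS, with bidirectional curve fitting against DMSO.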

The nature of assay [10]: CEETOX_H295R_CORTISOL_noMTC: CeeTox H295R High-throughput Steroidogenesis Assay for Cortisol, maximum tolerated concentration (MTC) filtered results only (AID 2283916; active means hit-call score of the fitted dose curve at least 0.9, where 1 is the maximum; inactive means score below 0.9). The note with it: actives raise or lower the signal. The procedure, abridged: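 H295R adrenal cells were pre-stimulated 48 h with 10 uM forskolin, then exposed 48 h to test chemical in 0.1% DMSO. Medium cortisol was measured by MTBE extraction and HPLC-MS/MS; bidirectional fit versus DMSO, concentrations not MTC-filtered.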

Assay [11] in a line: CEETOX_H295R_CORTIC_noMTC: CeeTox H295R High-throughput Steroidogenesis Assay for Corticosterone (CORTIC), maximum tolerated concentration (MTC) filtered results only (AID 2283917; active means hit-call score of the fitted dose curve at least 0.9, where 1 is the maximum; inactive means score below 0.9). To be noted: actives raise or lower the signal. Summed up: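 Forskolin-stimulated (10 uM, 48 h) H295R cells are dosed 48 h with chemical in DMSO (0.1% final); corticosterone change is quantified by HPLC-MS/MS and fitted bidirectionally against DMSO, unfiltered for MTT-derived MTC.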

Assay [12] can be described thus: CEETOX_H295R_DOC_noMTC: CeeTox H295R High-throughput Steroidogenesis Assay for DOC, maximum tolerated concentration (MTC) filtered results only (AID 2283918; active means hit-call score of the fitted dose curve at least 0.9, where 1 is the maximum; inactive means score below 0.9). To be noted: actives raise or lower the signal. Summed up: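 H295R cells prestimulated 48 h with 10 uM forskolin, then exposed 48 h to test chemical (0.1% DMSO final). Medium 11-deoxycorticosterone extracted with MTBE, quantified by HPLC-MS/MS; bidirectional fit versus DMSO, concentrations not MTC-filtered.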

A short description of assay [13]: CEETOX_H295R_PROG_noMTC: CeeTox H295R High-throughput Steroidogenesis Assay for Progesterone (PROG), maximum tolerated concentration (MTC) filtered results only (AID 2283920; active means hit-call score of the fitted dose curve at least 0.9, where 1 is the maximum; inactive means score below 0.9). To be noted: actives raise or lower the signal. Summed up:
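Progesterone synthesis in the human adrenal line H295R is measured by HPLC-MS/MS after 48 h chemical exposure following 48 h forskolin (10 uM) stimulation. Activity in either direction is fitted relative to DMSO.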

Assay [14] has as its target PGR (gene 5241) (UniProt P06401). Kind of assay: TOX21_PR_BLA_Followup_Agonist_ratio: Tox21 HEK293 Progesterone Receptor (PR) Agonism Beta-lactamase Follow-Up Assay, Ratio (AID 2283933). Summed up:
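Read-out: ratio of cleaved (ch2) to uncleaved (ch1) beta-lactamase substrate fluorescence, gain-of-signal relative to DMSO baseline. Cells: PR-UAS-bla HEK293T, 2% charcoal-stripped FBS; compound exposure 16 hr, 37C; substrate 2 hr, RT.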

The target is the same in assay [15]. As to the kind of experiment: TOX21_PR_BLA_Followup_Antagonist_ratio: Tox21 HEK293 Progesterone Receptor (PR) Antagonism Beta-lactamase Follow-Up Assay, Ratio (AID 2283934). The procedure, abridged:
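Read-out: blue/green beta-lactamase FRET ratio (cleaved ch2 over uncleaved ch1), fitted relative to DMSO baseline. Cells: PR-UAS-bla HEK293T, GAL4-UAS reporter, stimulated with 1 nM R5020 final; 16 hr compound exposure, 37C.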

Assay [16] is described as follows: TOX21_PR_BLA_Followup_Agonist_viability: Viability Assessment in the Tox21 HEK293 Progesterone Receptor (PR) Agonism Beta-lactamase Follow-Up Assay (AID 2283935).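 Further: signal loss means lower viability so actives are cytotoxic.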 Summed up: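 Luminescent ATP quantitation (CellTiter-Glo, 30 min, room temperature) in the same wells as the beta-lactamase read, on PR-UAS-bla HEK293T cells exposed to compound for 16 hr at 37C in 2% charcoal-stripped serum.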

A short description of assay [17]: TOX21_PR_BLA_Followup_Antagonist_viability: Viability Assessment in the Tox21 HEK293 Progesterone Receptor (PR) Antagonism Beta-lactamase Follow-Up Assay (AID 2283936).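 Further: cells exposed to compound with R5020 agonist for 16 h; hits lower the luminescence signal meaning cytotoxicity.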 Summed up:
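PR-UAS-bla HEK293T cells in medium with 2% charcoal-stripped FBS were treated with compounds plus R5020 for 16 hr at 37C. After the beta-lactamase read, CellTiter-Glo was added to the same wells and luminescence read after 30 min at room temperature.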

Assay [18] addresses PGR (gene 5241) (UniProt P06401). As to the kind of experiment: TOX21_PR_LUC_Followup_Agonist: Tox21 HEK293 Progesterone Receptor (PR) Agonism Luciferase Follow-Up Assay (AID 2283937; active means hit-call score of the fitted dose curve at least 0.9, where 1 is the maximum; inactive means score below 0.9). Summed up:
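Luminescence read-out (ONE-Glo, 30 min at room temperature) of PR-driven luciferase in HEK293-PR-A-luc cells after 16 h compound exposure at 37C; gain of signal fitted relative to DMSO baseline.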

Several values for one entry are separate records, joined by “and”; a condition that tells them apart may be missing. Identical values can stand only once. Records with an inconclusive call do not appear. Activity calls are given as the source filed them. How the source made its calls, unless noted: active means hit-call score of the fitted dose curve at least 0.9, where 1 is the maximum; inconclusive means response in the unintended direction; inactive means score below 0.9.

PGR (gene 5241), sequence (P06401 whole entry, looked up): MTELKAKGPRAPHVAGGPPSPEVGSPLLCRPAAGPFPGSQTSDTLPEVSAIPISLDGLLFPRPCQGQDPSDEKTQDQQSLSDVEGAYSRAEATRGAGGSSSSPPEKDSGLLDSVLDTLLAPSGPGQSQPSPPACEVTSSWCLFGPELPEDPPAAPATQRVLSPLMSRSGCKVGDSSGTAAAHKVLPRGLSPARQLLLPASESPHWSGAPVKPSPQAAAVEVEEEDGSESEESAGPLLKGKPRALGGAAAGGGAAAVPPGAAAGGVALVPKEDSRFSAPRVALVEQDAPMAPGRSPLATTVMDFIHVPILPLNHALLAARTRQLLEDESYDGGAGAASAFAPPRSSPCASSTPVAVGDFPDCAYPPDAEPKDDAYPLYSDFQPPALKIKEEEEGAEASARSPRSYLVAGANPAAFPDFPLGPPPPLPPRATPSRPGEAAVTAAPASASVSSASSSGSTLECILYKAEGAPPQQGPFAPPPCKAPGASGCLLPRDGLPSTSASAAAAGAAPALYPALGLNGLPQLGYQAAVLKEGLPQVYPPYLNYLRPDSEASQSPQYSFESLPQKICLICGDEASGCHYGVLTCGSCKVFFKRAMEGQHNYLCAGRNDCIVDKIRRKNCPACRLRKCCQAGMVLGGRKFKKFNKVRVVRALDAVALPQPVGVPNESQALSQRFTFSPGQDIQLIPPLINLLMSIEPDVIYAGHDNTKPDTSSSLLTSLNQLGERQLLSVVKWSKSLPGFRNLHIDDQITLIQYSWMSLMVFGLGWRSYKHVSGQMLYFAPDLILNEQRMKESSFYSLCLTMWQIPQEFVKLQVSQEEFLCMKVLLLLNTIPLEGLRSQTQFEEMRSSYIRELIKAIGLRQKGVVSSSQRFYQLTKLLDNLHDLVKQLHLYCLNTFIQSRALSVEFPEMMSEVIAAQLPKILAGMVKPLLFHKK
frog Thyroid hormone Receptor alpha (TRa), thra-a (gene 397942), sequence (P15204 whole entry, looked up, the tested form may be a part): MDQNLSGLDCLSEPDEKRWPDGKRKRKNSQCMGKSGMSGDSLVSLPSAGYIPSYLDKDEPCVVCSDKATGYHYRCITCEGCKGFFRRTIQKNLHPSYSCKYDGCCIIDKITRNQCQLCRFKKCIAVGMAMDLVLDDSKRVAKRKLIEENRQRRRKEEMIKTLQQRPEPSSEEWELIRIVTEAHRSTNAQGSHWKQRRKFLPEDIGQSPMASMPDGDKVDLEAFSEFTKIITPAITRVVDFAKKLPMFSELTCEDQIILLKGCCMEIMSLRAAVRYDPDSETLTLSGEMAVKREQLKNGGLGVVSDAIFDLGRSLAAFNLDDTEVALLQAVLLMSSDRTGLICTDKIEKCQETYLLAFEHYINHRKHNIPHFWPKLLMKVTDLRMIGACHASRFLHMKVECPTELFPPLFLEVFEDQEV
human Thyroid hormone Receptor beta (TRb), THRB (gene 7068), sequence (P10828 whole entry, looked up, the tested form may be a part): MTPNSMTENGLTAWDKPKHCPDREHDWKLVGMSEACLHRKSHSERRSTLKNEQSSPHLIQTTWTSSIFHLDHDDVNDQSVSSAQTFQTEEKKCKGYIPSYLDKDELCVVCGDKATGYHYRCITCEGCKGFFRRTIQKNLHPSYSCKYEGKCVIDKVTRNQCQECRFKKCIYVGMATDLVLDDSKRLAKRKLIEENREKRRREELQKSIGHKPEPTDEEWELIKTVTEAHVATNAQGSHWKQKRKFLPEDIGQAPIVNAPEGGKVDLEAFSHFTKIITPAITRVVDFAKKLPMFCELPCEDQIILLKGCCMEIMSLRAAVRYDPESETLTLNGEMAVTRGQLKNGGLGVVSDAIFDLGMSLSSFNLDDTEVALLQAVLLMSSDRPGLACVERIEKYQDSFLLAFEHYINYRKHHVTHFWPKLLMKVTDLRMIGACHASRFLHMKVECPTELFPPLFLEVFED
human Thyroid hormone Receptor alpha (TRa), THRA (gene 7067), sequence (P10827 whole entry, looked up, the tested form may be a part): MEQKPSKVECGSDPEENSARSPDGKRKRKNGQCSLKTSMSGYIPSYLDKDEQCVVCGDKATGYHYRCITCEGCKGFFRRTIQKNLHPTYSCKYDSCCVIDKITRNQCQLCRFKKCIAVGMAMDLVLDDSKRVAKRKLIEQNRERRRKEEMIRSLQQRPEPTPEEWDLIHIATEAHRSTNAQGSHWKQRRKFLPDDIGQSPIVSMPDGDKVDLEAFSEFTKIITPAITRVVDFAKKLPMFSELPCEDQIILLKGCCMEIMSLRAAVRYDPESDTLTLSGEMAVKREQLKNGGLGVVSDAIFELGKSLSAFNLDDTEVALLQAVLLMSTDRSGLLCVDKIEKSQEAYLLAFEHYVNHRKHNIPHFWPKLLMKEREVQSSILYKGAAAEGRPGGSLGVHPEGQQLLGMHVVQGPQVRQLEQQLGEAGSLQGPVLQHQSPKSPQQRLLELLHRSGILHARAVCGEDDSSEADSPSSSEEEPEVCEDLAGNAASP

`CN(C)C(=O)Nc1ccc(Cl)c(Cl)c1`: the outcome in [1], in [2], in assay [3] and in assay [4] was inactive.
The term AC50 denotes the concentration at which the activity in the assay is half-maximal. With `CCOC(=O)NCCOc1ccc(Oc2ccccc2)cc1`, the figures for the AC50 in [5] and in [6] were 40.2 µM (active) and 34 µM (active), respectively.
Consider `O=C(O)c1ccccc1`, for which the result in assay [5] and in assay [6] was inactive.
For `CCOC(=O)C(C)Oc1ccc(Oc2nc3ccc(Cl)cc3o2)cc1` (stereo not given), the outcome in assay [5] and in assay [6] was inactive.
In the case of `CCCCOCCOCCOCc1cc2c(cc1CCC)OCO2`, the result in [5] and in assay [6] was inactive.
For the molecule `CCCCC(CC)COC(=O)c1ccccc1C(=O)O` (stereo not given), the molecule was classed as inactive in [3], in assay [7], in assay [8], in [9], in assay [10] and in assay [11]. Moreover, the molecule was called inactive in assay [12] and in assay [13].
For the molecule `N[C@@H](Cc1cc(I)c(Oc2ccc(O)c(I)c2)c(I)c1)C(=O)O`, the outcome in assay [1], in assay [5] and in assay [6] was inactive. In assay [3], the AC50 is 0.185 nM (active) and 197 nM (active).
`CCOC(=O)C(C)Oc1ccc(Oc2cnc3cc(Cl)ccc3n2)cc1` (stereo not given): the outcome in assay [5] and in assay [6] was inactive.
For `COC(=O)CSc1cc(N=c2sc(=O)n3n2CCCC3)c(F)cc1Cl`, the outcome in [5] and in [6] was inactive.
On to `Oc1ccc(C(c2ccc(O)cc2)C(Cl)(Cl)Cl)cc1`, for which the call in assay [3] and in assay [4] was inactive. Moreover, the figures for the AC50 in assay [5] and in assay [6] were 50 µM (active) and 39.9 µM (active), respectively.
`CCCN(CCC)c1c([N+](=O)[O-])cc(C(F)(F)F)c(N)c1[N+](=O)[O-]`: the AC50 in assay [5] is 31.8 µM (active); in [6], 47.8 µM (active).
For `Cc1nn(C)c(Oc2ccccc2)c1C=NOCc1ccc(C(=O)OC(C)(C)C)cc1`, the outcome in assay [5] and in assay [6] was inactive.
For `CC(C)(c1ccc(O)cc1)c1ccc(O)cc1`, the outcome in [3], in assay [4], in [5], in [6], in assay [14] and in [16] was inactive. Besides, the result in assay [17] and in assay [18] was inactive. Also, in assay [15], the half-maximal activity concentration (AC50) is 32.9 µM (active).

For the origin of these results see PubChem BioAssay (EPA / NIEHS).
